RBX1-CUL1 inh – inhibitors of human ROC1-CUL1 ubiquitin ligase activity | P62877+Q13616 | in vitro K48 di-Ub FRET, acceptor:donor ratio, 45 min | inhibition, % at 10 µM | 140,000 compounds, 0.6% hits; in the data active means inhibition above about 25%
An asterisk follows results filed as active. Shown is part of a subset that was picked to be rich in hits.

SMILES	RBX1-CUL1 inh
CC1=CC=CN2C1=NC(C(F)(F)F)(C(F)(F)F)N=C2c1ccc(F)cc1	-2.9
Cc1ccc(C(=O)N2CCc3c(cnc(C)c3CNC(=O)c3ccccc3F)C2)cc1C	-10.2
CSc1ncnc2c1sc1nc(-c3cccs3)cc(C(F)(F)F)c12	-2.5
CCCCCCCCCCS(=O)(=O)Nc1ccncc1	5.2
O=c1/c(=C/c2ccc(N3CCOCC3)o2)sc2n1C(c1ccc(F)cc1)C1=C(N=2)c2ccccc2CC1 (centres undefined)	-0.4
CCOc1cc(/C=C2\C(=O)NC(=O)N(c3ccc(C45CC6CC(CC(C6)C4)C5)cc3)C2=O)c(Br)cc1O	91.4*
CC(=O)Nc1ccc2cc([N+](=O)[O-])ccc2c1	2.8
CC(C)CC(NC(=O)C(CC(C)C)NC(=O)C(Cc1ccccc1)NC(=O)OC(C)(C)C)C(N)=O (centres undefined)	8.4
COc1cc(/C=C2\C(=O)NN(c3ccccc3)C2=O)cc(Cl)c1OCCOc1ccc(Cl)c(C)c1	12.0
Cc1cccc(-c2ccc3c4ccccc4cc-3o2)c1	-5.3
O=C1C(=O)N(c2nnc(SCc3ccccc3F)s2)C(c2ccc(F)cc2)C1C(=O)c1cc2ccccc2o1 (centres undefined)	3.2
CCOC(=O)c1c(C)sc(-c2c(-c3ccc4c(c3)OCCO4)[nH]c3c2c(=O)n(C)c(=O)n3C)c1O	33.2*
O=C(CCCc1ccccc1)Nc1cccc(N2CCC(N[C@@H]3CS(=O)(=O)C[C@H]3O)CC2)c1	-2.2
CC1(Nc2ccccc2)C(=O)c2ccccc2C1=O	2.5
O=C1NC(=Nc2ccc(I)cc2)S/C1=C\c1ccc([N+](=O)[O-])o1	13.9
Cc1cc(C(=O)OC(C)C)c(NC(=O)Cn2ncc(N(C)C)cc2=O)s1	1.5
O=C1NN(c2cccc(Cl)c2)C(=O)/C1=C\c1cc(Br)ccc1O	3.2
CCSc1nc(-c2ccc(OC)cc2)nc2c1COC(C)(C)C2	9.0
CCCOC(=O)c1cccc(N=C2NC(=O)/C(=C\c3cc(C(C)C)c(OC)cc3C)S2)c1	6.7
COc1cc(/C=C2\C(=O)NN(c3ccccc3)C2=O)cc(Br)c1OCCCOc1cccc(C)c1	45.1*
CCOC(=O)C1(Cc2ccccc2)CCCN(C2CCC2)C1 (centres undefined)	0.7
Nc1ccc2cccc(C(=O)O)c2n1	69.9*
O=C(CCCN1C(=O)/C(=C\c2cccc(Br)c2)SC1=S)NNC(=O)c1ccccc1O	0.6
CCOc1ccc2nc(N3C(=O)C(=O)C(C(=O)c4cc5ccccc5o4)C3c3cccc(Oc4ccccc4)c3)sc2c1 (centres undefined)	-2.3
Cc1cccc(OCCCOc2ccc(Br)cc2/C=C2\C(=O)NN(c3ccccc3)C2=O)c1	57.3*
SMILES	RBX1-CUL1 inh
O=C1Nc2ccccc2C(=O)C1Sc1ccccc1 (centres undefined)	-0.3
Cc1cccc(OCCCOc2c(Cl)cc(Cl)cc2/C=C2\C(=O)NN(c3ccccc3)C2=O)c1	7.1
Cc1ccc(-n2c(-c3ccccc3)cc(/C=C3\C(=O)NC(=S)N(c4ccc(C)c(C)c4)C3=O)c2-c2ccccc2)cc1	5.1
CC1=NC(=O)C(C(=O)/C=C/c2ccc3c(c2)OCO3)=C(C)C1	-7.1
CCOc1ccc(S(=O)(=O)NCCSCc2c(Cl)cccc2Cl)cc1	4.8
CC1=C(S(=O)(=O)c2ccccc2)C(c2ccc(C)cc2)C2C(=O)c3ccccc3C2=N1 (centres undefined)	4.3
Fc1ccc(-n2[nH]nnc2=S)c(F)c1	0.6
CN(C)c1ccc(/C=C/C2=NC(=O)NC(=O)C2)cc1	-16.0
CCOc1ccc(/C=N\Nc2nc(C)c(C(C)=O)s2)cc1	8.9
COc1ccc(C(=O)C2C(=O)C(=O)N(CCCN(C)C)C2c2ccc(C)cc2)cc1OC (centres undefined)	-7.7
CC1=C(C#N)C(=O)N(CC(C)O)C(=O)/C1=C/c1ccc(-c2ccc(Br)cc2)o1 (centres undefined)	47.0*
CCOc1ccc(S(=O)(=O)N2CCC(Cc3ccccc3)CC2)cc1	58.7*
CCOC(=O)c1nn(-c2ccc(C)cc2)c(N=Nc2ccc3c(c2)OCCO3)c1O	-0.6
COc1ccc(N2CCN(S(=O)(=O)N3CCC(C)CC3)CC2)cc1	-4.2
COc1ccccc1N=Cc1cc2c(cc1O)OC(=N)C(C#N)C2c1cccc(F)c1 (centres undefined)	21.0
COc1ccc(-c2[nH]nc3c2C(c2ccc(Br)cc2)C(C#N)C(=N)O3)cc1 (centres undefined)	13.7
Nc1nc(-c2cccc(Br)c2)cs1	5.1
CC(=O)NC1=NC(=O)/C(=C/c2cc(C)n(-c3cccc(C(=O)O)c3)c2C)S1	50.3*
COc1ccc(-n2ncc(C(C)NS(=O)(=O)c3cccc4nsnc34)c2C)cc1 (centres undefined)	-3.2
O=C1NC(=S)N(c2cccc(Br)c2)C(=O)/C1=C/c1ccc(O)cc1	5.9
O=C(O)c1ccc(C2Nc3cccc4cccc(c34)N2)cc1	92.7*
O=C(NC(=S)N1CCSCC1)c1cccnc1	-7.3
COCCN1C(=O)/C(=C/c2ccc(-c3ccc(C(=O)O)c(Cl)c3)o2)SC1=Nc1ccccc1	1.9
CC(=O)NC1=NC(=O)/C(=C/c2sccc2C)S1	2.5
CC(=O)Nc1ccc2c(c1)C1C=CCC1C(c1ccccc1F)N2 (centres undefined)	-7.5
SMILES	RBX1-CUL1 inh
O=C1NC(=S)N(c2cccc(Br)c2)C(=O)/C1=C/c1cc(Br)c(O)c(Br)c1	4.4
CCOc1cc(/C=C2\C(=O)NN(c3ccccc3)C2=O)cc(Br)c1OCCCOc1cccc(C)c1	34.6*
COc1cccc(C(=O)N=C2Cc3cc(OC)ccc3OC2=O)c1	-3.5
Oc1c(Cl)c(Cl)c2c(c1Cl)CC(Nc1ccc3ncccc3c1)O2 (centres undefined)	81.3*
CC1CC(=Nc2ccc(F)cc2)c2ccccc2N1C(=O)c1ccc(F)cc1 (centres undefined)	-3.1
COc1cccc2c1NC(=O)C(Cl)(Cl)C2=O	-2.5
Cc1ccccc1OCC(=O)NC(C)C(=O)N/N=C\c1ccc2c(c1)n(C)c(=O)n2C (centres undefined)	8.7
CCc1nnc(NC(=O)C(C)Oc2ccc(C)cc2)s1 (centres undefined)	-1.8
O[C@@H]1CN(Cc2cccc3c2sc2ccccc23)CC[C@H]1N1CCOCC1	-2.6
CCOC(=O)/C=C/c1cccc2c1sc1ccccc12	-16.0
CCOC(=O)COc1cc(Br)c(/C=C2/SC(=O)N(CC)C2=O)cc1OC	-6.5
COc1ccc(-c2cccc(-c3ccn(CC(N)=O)n3)c2)cc1F	-4.6
CC(C)(C)c1ccc(CCC(=O)NC2CC2)cc1	-9.2
CCC(=O)Nc1cccc(OCCC(C)C)c1	12.6
COc1cc(CC(=NC(=O)c2ccccc2)C(=O)NCCO)c([N+](=O)[O-])cc1OC	-6.8
FC(F)(F)c1cc(-c2cccs2)nc2sc3c(=S)nc[nH]c3c12	3.5
COc1ccc(-c2[nH]nc3c2C(c2cc(I)cc(I)c2O)C(C#N)C(=N)O3)cc1 (centres undefined)	28.2*
COc1cccc(NC(=O)CN2CCN(c3cc(Cl)ccc3C)CC2)c1	5.9
Cn1c(SCc2nc3ccccc3[nH]2)nnc1-c1ccncc1	3.3
CN=C1CC=C(Br)C=C(C(=O)/C=C/c2ccc(Br)cc2)C1=O	35.6*
Cc1ccc2nc3c(cc(C(=O)N4CCOCC4)n3C)c(=O)n2c1	6.2
c1ccc(-c2nc3c(c(N4CCN(CCCn5cccn5)CC4)n2)CCC3)cc1	-1.5
Cc1ccccc1CN1CCN(C(=O)C(C)C)CC1	-5.2
O=C1NC(=S)N(c2ccc(Br)cc2)C(=O)/C1=C/c1cn(CC(=O)N2CCCc3ccccc32)c2ccccc12	-9.9
CCCCNC(=O)CCC1CCCCC1	-2.3
COc1cc(NS(=O)(=O)c2ccc(NC(=O)Nc3cccc(Cl)c3)cc2)nc(OC)n1	-5.4
O=C1NN(c2ccccc2)C(=O)/C1=C/c1cc(Br)ccc1OCc1c(Cl)cccc1Cl	-1.4
CCOc1ccc2nc3cc(NC(=O)c4ccco4)ccc3c(N)c2c1	97.4*
